Assay results: the supplement of paper PMC12494721
Structures can show the parent of a compound that is named as a salt. Unmarked numbers belong to inactive results.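 The calls were made as follows: for the amine columns active = adjusted P below 0.05 in both replicates with a change the same way and a mean fold change under 0.8 or over 1.25; inactive = the rest.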

tested on: Ruminococcus gnavus DSM 108212; test: fold change of 2-Phenylethylamine concentration vs plate DMSO controls (fold change (ratio)); higher = more amine produced, active = hit call of the paper (significant change in both replicates, either direction); conditions: incubation time: 27 h, anaerobic, 37 °C
Summary of the method: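 In 80 µL wells, cultures of four gut bacterial strains in mGAM started at OD 0.1 before a 1:1 dilution and grew anaerobically at 37 °C for 27 h. Compounds were added to 20 µM final, except sweeteners at 50 µM final. After extraction of whole cultures with cold acetonitrile/methanol plus 0.1% formic acid and centrifugation, amines were measured by LC–triple-quadrupole MS in dynamic MRM mode against external calibration curves, with within-batch drift correction. Values give fold change over DMSO controls on the same plate, averaged across 2 biological replicates.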

SMILES | fold change of 2-Phenylethylamine concentration
O=C(c1cc(O)c(O)c(O)c1)c1ccc(O)c(O)c1O [Exifone] (20 µM) | 1.07
COc1cc(N)cn[n+]1-c1ccccc1 [Amezinium metilsulfate] (20 µM) | 1.11
CN[C@@H]1[C@@H](O[C@H]2O[C@H](CO)[C@@H](N)[C@H](O)[C@H]2O)OC2C[C@@H](N)[C@@H](O[C@H]3[C@H](O)[C@@H](O)[C@H](N)C[C@@H]3N)OC2[C@@H]1O (stereo partly drawn) [Apramycin] (20 µM) | 0.905
COc1ccc2[nH]c([S+]([O-])Cc3ncc(C)c(OC)c3C)nc2n1 (stereo not drawn) [Tenatoprazole] (20 µM) | 1.01
CCCCC(=O)O[C@H]1CC[C@H]2[C@@H]3CCc4cc(O)ccc4[C@H]3CC[C@]12C [Estradiol Valerate] (20 µM) | 0.953
O=C(O)CCc1nc(-c2ccccc2)c(-c2ccccc2)o1 [Oxaprozin] (20 µM) | 1.1
CC(C)(C)NC[C@H](O)c1ccc(O)c(CO)c1 [Levalbuterol hydrochloride] (20 µM) | 0.861
COc1ccc(C(=O)c2ccc(C)cc2)c(O)c1 [Mexenone] (20 µM) | 1.04
